Tests used:
Assay in all cases: DAPPL (digital affinity profiling via proximity ligation, sequencing); 10 mM Tris-HCl pH 7.5, 50 mM NaCl, 1 mM DTT, 4% glycerol, room temperature, 30 min; GST-TFs on glutathione beads, 16-mer random dsDNA library, 0.1% formaldehyde crosslink after washing; high values mean tight binding
Conditions in all cases: protein: recombinant; tags: N-terminal GST; dsDNA, one strand shown
[1] = molecular target: T1, FLI1 (Homo sapiens, UniProt Q01543 1-452)
T1 sequence: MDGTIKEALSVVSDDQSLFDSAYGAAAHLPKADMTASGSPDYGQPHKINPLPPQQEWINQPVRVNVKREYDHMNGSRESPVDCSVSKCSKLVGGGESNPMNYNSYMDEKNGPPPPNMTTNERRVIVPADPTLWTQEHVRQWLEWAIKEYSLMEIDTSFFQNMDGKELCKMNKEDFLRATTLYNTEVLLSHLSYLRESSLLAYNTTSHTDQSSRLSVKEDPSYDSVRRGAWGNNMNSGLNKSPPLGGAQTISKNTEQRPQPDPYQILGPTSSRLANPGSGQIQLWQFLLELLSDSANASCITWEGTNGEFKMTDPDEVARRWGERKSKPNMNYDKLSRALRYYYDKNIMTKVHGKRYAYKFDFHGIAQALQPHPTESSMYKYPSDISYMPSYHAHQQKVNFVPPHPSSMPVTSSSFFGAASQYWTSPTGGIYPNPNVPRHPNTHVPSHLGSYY
Outline: (§1)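 Human transcription factors fused to GST were expressed in yeast, captured on glutathione beads, given DNA barcodes and pooled with a GST-only negative control. Pools were incubated with 200 nmole of a 16-mer random double-stranded DNA library in Tris/NaCl/DTT/glycerol buffer at room temperature for 30 min. They were then washed, crosslinked with 0.1% formaldehyde, proximity-ligated (BsaI/T4 ligase, 1 h, 37 °C), PCR-amplified and sequenced on an Illumina NextSeq500. Binding signal is each 6-mer's read frequency for a factor divided by its frequency for the GST control.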

[2] = molecular target: T2, ELK1 (Homo sapiens, UniProt P19419 1-428)
T2 sequence: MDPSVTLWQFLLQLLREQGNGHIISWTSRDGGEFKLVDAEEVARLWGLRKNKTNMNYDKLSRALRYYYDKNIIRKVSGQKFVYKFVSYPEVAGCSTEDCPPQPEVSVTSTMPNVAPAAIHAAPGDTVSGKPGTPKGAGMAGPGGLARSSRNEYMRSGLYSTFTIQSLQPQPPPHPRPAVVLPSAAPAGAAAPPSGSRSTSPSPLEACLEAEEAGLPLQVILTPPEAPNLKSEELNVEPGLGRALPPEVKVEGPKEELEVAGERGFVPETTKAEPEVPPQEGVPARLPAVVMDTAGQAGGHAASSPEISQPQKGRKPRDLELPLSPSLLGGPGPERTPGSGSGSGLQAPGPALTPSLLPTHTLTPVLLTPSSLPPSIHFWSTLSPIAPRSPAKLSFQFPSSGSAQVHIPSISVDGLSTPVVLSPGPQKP
Outline: as §1

[3] = molecular target: T3, GABPA (Homo sapiens, UniProt Q06546 1-454)
T3 sequence: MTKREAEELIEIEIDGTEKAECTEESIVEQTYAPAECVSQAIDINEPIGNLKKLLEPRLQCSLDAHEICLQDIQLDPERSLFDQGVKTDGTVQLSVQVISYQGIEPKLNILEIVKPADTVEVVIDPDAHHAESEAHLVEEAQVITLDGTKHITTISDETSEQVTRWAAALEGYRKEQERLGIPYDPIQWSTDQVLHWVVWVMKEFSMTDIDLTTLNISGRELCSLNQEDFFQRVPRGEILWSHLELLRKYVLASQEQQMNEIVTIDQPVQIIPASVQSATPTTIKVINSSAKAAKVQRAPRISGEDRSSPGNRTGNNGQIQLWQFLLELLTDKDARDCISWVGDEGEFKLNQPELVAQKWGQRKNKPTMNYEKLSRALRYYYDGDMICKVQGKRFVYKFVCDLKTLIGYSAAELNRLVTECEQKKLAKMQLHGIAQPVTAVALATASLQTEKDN
Outline: as §1

[4] = molecular target: T4, ERG (Homo sapiens, UniProt P11308 1-479)
T4 sequence: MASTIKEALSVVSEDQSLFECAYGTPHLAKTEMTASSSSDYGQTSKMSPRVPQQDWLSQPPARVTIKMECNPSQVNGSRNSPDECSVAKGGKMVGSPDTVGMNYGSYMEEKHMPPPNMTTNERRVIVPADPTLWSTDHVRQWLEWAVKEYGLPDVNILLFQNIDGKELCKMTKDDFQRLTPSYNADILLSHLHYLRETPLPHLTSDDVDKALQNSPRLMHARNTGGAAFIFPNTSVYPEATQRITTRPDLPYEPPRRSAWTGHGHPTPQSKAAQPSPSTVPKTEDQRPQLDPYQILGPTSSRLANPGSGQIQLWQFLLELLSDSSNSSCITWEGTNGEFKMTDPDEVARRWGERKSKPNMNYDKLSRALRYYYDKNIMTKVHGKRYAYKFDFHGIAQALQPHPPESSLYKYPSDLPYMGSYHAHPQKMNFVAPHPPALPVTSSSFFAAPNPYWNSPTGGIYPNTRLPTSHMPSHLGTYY
Outline: as §1

[5] = molecular target: ELF1 (Homo sapiens, UniProt P32519 1-619)
ELF1, sequence (P32519 whole entry): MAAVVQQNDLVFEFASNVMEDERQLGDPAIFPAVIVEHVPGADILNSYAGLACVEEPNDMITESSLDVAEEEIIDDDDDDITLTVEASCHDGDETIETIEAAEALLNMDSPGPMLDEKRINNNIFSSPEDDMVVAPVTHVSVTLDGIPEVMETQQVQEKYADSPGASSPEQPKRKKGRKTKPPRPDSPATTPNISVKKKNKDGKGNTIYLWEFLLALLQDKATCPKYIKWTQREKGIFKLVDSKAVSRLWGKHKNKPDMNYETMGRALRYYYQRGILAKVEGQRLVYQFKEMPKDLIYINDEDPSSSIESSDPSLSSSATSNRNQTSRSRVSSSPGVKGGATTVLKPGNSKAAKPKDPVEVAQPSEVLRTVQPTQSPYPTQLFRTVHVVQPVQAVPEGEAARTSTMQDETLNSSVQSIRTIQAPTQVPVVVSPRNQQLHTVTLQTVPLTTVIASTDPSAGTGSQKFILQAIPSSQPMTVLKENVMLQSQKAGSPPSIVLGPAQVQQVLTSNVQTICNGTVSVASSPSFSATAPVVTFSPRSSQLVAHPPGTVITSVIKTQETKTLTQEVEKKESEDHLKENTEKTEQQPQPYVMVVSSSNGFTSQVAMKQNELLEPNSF
Outline: as §1

[6] = molecular target: T5, EHF (Homo sapiens, UniProt Q9NZC4 1-300)
T5 sequence: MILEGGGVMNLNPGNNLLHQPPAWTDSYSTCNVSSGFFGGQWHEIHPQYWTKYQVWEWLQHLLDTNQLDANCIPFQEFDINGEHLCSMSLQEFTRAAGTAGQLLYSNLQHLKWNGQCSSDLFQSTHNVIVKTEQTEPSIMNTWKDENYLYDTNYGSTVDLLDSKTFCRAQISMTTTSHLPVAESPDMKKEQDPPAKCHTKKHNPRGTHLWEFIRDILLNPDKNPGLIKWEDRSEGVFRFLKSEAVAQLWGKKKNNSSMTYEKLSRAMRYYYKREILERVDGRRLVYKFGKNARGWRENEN
Outline: as §1

[7] = molecular target: SPI1 (Homo sapiens, UniProt P17947 1-270)
Outline: as §1

[8] = molecular target: SPIB (Homo sapiens, UniProt Q01892 1-262)
SPIB, sequence (Q01892 whole entry): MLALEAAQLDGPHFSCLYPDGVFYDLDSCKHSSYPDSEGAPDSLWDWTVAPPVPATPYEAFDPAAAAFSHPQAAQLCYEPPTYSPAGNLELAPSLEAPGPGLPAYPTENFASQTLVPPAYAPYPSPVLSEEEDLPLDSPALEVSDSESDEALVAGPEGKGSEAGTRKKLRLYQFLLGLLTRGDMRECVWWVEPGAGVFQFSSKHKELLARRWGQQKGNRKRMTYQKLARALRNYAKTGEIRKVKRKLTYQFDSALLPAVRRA
Outline: as §1

[9] = molecular target: SPI1 (Homo sapiens, UniProt P17947 1-270); remark: listed apart in the source
Outline: as §1

[10] = molecular target: T6, ELK3 (Homo sapiens, UniProt P41970 1-407)
T6 sequence: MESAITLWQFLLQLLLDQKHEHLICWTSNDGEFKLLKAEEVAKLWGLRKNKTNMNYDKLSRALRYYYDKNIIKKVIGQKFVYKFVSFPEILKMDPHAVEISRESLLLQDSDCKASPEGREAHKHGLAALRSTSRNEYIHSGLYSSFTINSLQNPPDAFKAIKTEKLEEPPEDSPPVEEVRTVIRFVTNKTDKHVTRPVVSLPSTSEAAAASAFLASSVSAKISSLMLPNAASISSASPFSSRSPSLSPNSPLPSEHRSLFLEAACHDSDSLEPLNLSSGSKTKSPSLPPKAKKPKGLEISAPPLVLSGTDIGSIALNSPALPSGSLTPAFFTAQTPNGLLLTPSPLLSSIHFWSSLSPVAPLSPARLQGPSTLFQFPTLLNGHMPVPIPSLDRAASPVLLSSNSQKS
Outline: as §1

Sequence: ATTAAG
- binding signal [1]: 1.04 fold enrichment (6-mer frequency, TF over GST control)
- binding signal [2]: 1.07 fold enrichment (6-mer frequency, TF over GST control)
- binding signal [3]: 1.09 fold enrichment (6-mer frequency, TF over GST control)
- binding signal [4]: 1.01 fold enrichment (6-mer frequency, TF over GST control)
- binding signal [5]: 1.08 fold enrichment (6-mer frequency, TF over GST control)
- binding signal [6]: 1.04 fold enrichment (6-mer frequency, TF over GST control)
- binding signal [7]: 1.03 fold enrichment (6-mer frequency, TF over GST control)
- binding signal [8]: 1.06 fold enrichment (6-mer frequency, TF over GST control)

Sequence: CACTTC
- binding signal [1]: 3.41 fold enrichment (6-mer frequency, TF over GST control)
- binding signal [2]: 3.77 fold enrichment (6-mer frequency, TF over GST control)
- binding signal [3]: 3.25 fold enrichment (6-mer frequency, TF over GST control)
- binding signal [4]: 4.19 fold enrichment (6-mer frequency, TF over GST control)
- binding signal [5]: 3.41 fold enrichment (6-mer frequency, TF over GST control)
- binding signal [6]: 3.63 fold enrichment (6-mer frequency, TF over GST control)
- binding signal [9]: 5.56 fold enrichment (6-mer frequency, TF over GST control)
- binding signal [8]: 3.54 fold enrichment (6-mer frequency, TF over GST control)
- binding signal [10]: 3.97 fold enrichment (6-mer frequency, TF over GST control)

Sequence: TATGCC
- binding signal [1]: 1.11 fold enrichment (6-mer frequency, TF over GST control)
- binding signal [2]: 1.27 fold enrichment (6-mer frequency, TF over GST control)
- binding signal [3]: 1.21 fold enrichment (6-mer frequency, TF over GST control)
- binding signal [4]: 1.17 fold enrichment (6-mer frequency, TF over GST control)
- binding signal [5]: 1.2 fold enrichment (6-mer frequency, TF over GST control)
- binding signal [6]: 1.18 fold enrichment (6-mer frequency, TF over GST control)
- binding signal [7]: 1.11 fold enrichment (6-mer frequency, TF over GST control)
- binding signal [8]: 1.26 fold enrichment (6-mer frequency, TF over GST control)

Sequence: TGTGCA
- binding signal [1]: 1 fold enrichment (6-mer frequency, TF over GST control)
- binding signal [2]: 1.09 fold enrichment (6-mer frequency, TF over GST control)
- binding signal [3]: 1.08 fold enrichment (6-mer frequency, TF over GST control)
- binding signal [4]: 1.16 fold enrichment (6-mer frequency, TF over GST control)
- binding signal [5]: 1.08 fold enrichment (6-mer frequency, TF over GST control)
- binding signal [6]: 1.14 fold enrichment (6-mer frequency, TF over GST control)
- binding signal [7]: 1.08 fold enrichment (6-mer frequency, TF over GST control)
- binding signal [8]: 1.18 fold enrichment (6-mer frequency, TF over GST control)

Sequence: AATAGA
- binding signal [1]: 1.06 fold enrichment (6-mer frequency, TF over GST control)
- binding signal [2]: 1.09 fold enrichment (6-mer frequency, TF over GST control)
- binding signal [3]: 1.11 fold enrichment (6-mer frequency, TF over GST control)
- binding signal [4]: 1.12 fold enrichment (6-mer frequency, TF over GST control)
- binding signal [5]: 1.09 fold enrichment (6-mer frequency, TF over GST control)
- binding signal [6]: 1.08 fold enrichment (6-mer frequency, TF over GST control)
- binding signal [7]: 1.08 fold enrichment (6-mer frequency, TF over GST control)
- binding signal [8]: 1.05 fold enrichment (6-mer frequency, TF over GST control)

Sequence: CGAAAG
- binding signal [1]: 1.15 fold enrichment (6-mer frequency, TF over GST control)
- binding signal [2]: 1.13 fold enrichment (6-mer frequency, TF over GST control)
- binding signal [3]: 1.08 fold enrichment (6-mer frequency, TF over GST control)
- binding signal [4]: 1.04 fold enrichment (6-mer frequency, TF over GST control)
- binding signal [5]: 1.09 fold enrichment (6-mer frequency, TF over GST control)
- binding signal [6]: 1.01 fold enrichment (6-mer frequency, TF over GST control)
- binding signal [7]: 1.16 fold enrichment (6-mer frequency, TF over GST control)
- binding signal [8]: 1.06 fold enrichment (6-mer frequency, TF over GST control)

Sequence: CTGTTG
- binding signal [1]: 1.08 fold enrichment (6-mer frequency, TF over GST control)
- binding signal [2]: 1.02 fold enrichment (6-mer frequency, TF over GST control)
- binding signal [3]: 1.11 fold enrichment (6-mer frequency, TF over GST control)
- binding signal [4]: 1.09 fold enrichment (6-mer frequency, TF over GST control)
- binding signal [5]: 1.1 fold enrichment (6-mer frequency, TF over GST control)
- binding signal [6]: 1.13 fold enrichment (6-mer frequency, TF over GST control)
- binding signal [7]: 1.16 fold enrichment (6-mer frequency, TF over GST control)
- binding signal [8]: 1.15 fold enrichment (6-mer frequency, TF over GST control)

Sequence: CCGGAA
- binding signal [1]: 5.18 fold enrichment (6-mer frequency, TF over GST control)
- binding signal [2]: 6.13 fold enrichment (6-mer frequency, TF over GST control)
- binding signal [3]: 4.9 fold enrichment (6-mer frequency, TF over GST control)
- binding signal [4]: 6.79 fold enrichment (6-mer frequency, TF over GST control)
- binding signal [5]: 5.12 fold enrichment (6-mer frequency, TF over GST control)
- binding signal [6]: 5.9 fold enrichment (6-mer frequency, TF over GST control)
- binding signal [9]: 5.33 fold enrichment (6-mer frequency, TF over GST control)
- binding signal [8]: 5.79 fold enrichment (6-mer frequency, TF over GST control)
- binding signal [10]: 6.42 fold enrichment (6-mer frequency, TF over GST control)

From PMC7862700, “An all-to-all approach to the identification of sequence-specific readers for epigenetic DNA modifications on cytosine”
